Assay outcomes deposited in PubChem BioAssay by National Center for Advancing Translational Sciences (NCATS).
TDP1 cell noCPT – qHTS for Inhibitors of human tyrosyl-DNA phosphodiesterase 1 (TDP1): qHTS in cells in absence of CPT; DT40 Tdp1-/- hTDP1 cells, no CPT, ATP luminescence, 48 h; Potency, µM (titrated, usually from 46.2 µM), without a hit: at the top dose activity change, negative = growth inhibition, most hits filed as inhibitors; 420,000 compounds, 15% hits; AID 686978, 2013; also: potency is read from the fitted curve at half-maximal effect; % is scaled to controls: 0 for no effect and ±100 for the full control effect; nearly all actives have a fitted effect of over 55% in size
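Readout: luminescence from CellTiter-Glo after 30 min in the dark at RT. Cells: DT40 Tdp1-/- with stable hTDP1, 400/well. Exposure: compounds alone, ≥48 hr, 37 °C.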
SW480 rereplic – inducers of DNA re-replication in SW480 colon cancer cells; SW480 DNA re-replication, Hoechst DNA content imaging, 48 h; Potency, µM (titrated, usually from 46.1 µM), inactives show top-dose re-replication activation, most hits filed as activators; 340,000 compounds, 1.8% hits; also: potency is read from the fitted curve at half-maximal effect; % of control where 0% means no effect; nearly all actives have a fitted effect of over 55% in size
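Compounds, transferred as 23 nL by pin tool, were incubated with cells for 48 hr; DNA content per nucleus was then quantified by Hoechst staining and fluorescence plate imaging.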
DT40 TDP1 CPT – growth inhibition of DT40 Tdp1-/-;hTDP1 cells with camptothecin (screen for TDP1 inhibitors). chicken DT40 Tdp1-/-;hTDP1 cells + 20 nM CPT, ATP luminescence, 48 h. Potency, µM (series often up to 46.2 µM), for the others: at the highest dose activity change, negative = growth inhibition, actives largely listed as inhibitors. 420,000 compounds, 12% hits. AID 686979; also: potency is read from the fitted curve at half-maximal effect; % is scaled to controls: 0 for no effect and ±100 for the full control effect; nearly all actives have a fitted effect of over 55% in size
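Chicken DT40 Tdp1-/- cells stably complemented with human TDP1 were seeded at 400 cells/well in medium containing 20 nM camptothecin, exposed to pin-transferred compounds, and grown at 37 °C for at least 48 hr. Viability was read as ATP luminescence.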
Chronic BCR inh – chronic active BCR signaling inhibition. 340,000 compounds, 0.05% hits. AID 493014. ABC-DLBCL IkBa-CBG/CBR reporter, luminescence ratio, 4 h. Potency, µM (highest dose often 46.1 µM), for inactives: at the top dose activity change, negative = inhibition, hits mostly inhibitors; active = well fitted inhibition curve with a large enough effect in the signal ratio, with a control signal flat, not every such curve was filed as active; inconclusive = small, poorly fitted or top-dose-only effect, or effect the other way, or a change in a side signal; the % refers to the signal ratio;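 also: potency is read from the fitted curve at half-maximal effect; plate controls were basal doxycycline-induced cells for no effect and cells given 10 µM MG132 for full effect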
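Cell line TMD8 (human ABC DLBCL), stably expressing tet-inducible CBG68-IkBa fusion and CBR; IMDM/0.5% FBS; cpd up to 46 uM; dox induction, 4 h, 37C/5% CO2; dual luminescence; green/red ratio; MG132 control.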
MCF10A rerep – induces DNA re-replication in MCF 10a normal breast cells; AID 624296; 350,000 compounds, 2.9% hits; MCF 10A DNA re-replication, Hoechst nuclear intensity, 48 h; Potency, µM (top dose mostly 46.1 µM), without a hit: at the top dose activity, positive = re-replication, actives largely listed as activators; also: potency is read from the fitted curve at half-maximal effect; % of control where 0% means no effect; nearly all actives have a fitted effect of over 50% in size
IL1B secr inh – blocks inflammasome-driven IL-1 beta release; THP-1 LPS/ATP IL-1B secretion, AlphaLISA, 16 h; active compounds read low; activity change, % at 57.5 µM; 360,000 compounds, 4.7% hits; AID 743279; in the data active = activity change below about -50%; inconclusive = mostly about -30% to -49%; also: % is scaled to controls: 0 for no effect and ±100 for the full control effect
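THP-1 cells pretreated 1 hr with compounds (up to 57.5 uM final), then stimulated with LPS (250 ng/mL final) plus ATP (1.25 mM final); secreted IL-1B measured by AlphaLISA after 16 hr, decreased signal indicating inhibition.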
The depositor's hits bear a star; i = inactive; ? = inconclusive; nt = no result shown; [ ] = dose if it differs, or a comment. Only some compounds are listed: those with a hit (about 19% of all), similar ones and a draw of the others. Unless noted, calls follow the shape of the dose curve; as a rule, active = well fitted curve in the direction sought with a large enough effect; inconclusive = small, poorly fitted or top-dose-only effect, or another doubt; inactive = no such curve, though single readings can be large; an effect the other way counts as inactive or inconclusive.

SMILES	TDP1 cell noCPT	SW480 rereplic	DT40 TDP1 CPT	Chronic BCR inh	MCF10A rerep	IL1B secr inh
Cc1ccc(/C=N/NC(=O)c2ccc(NC(=O)c3ccccc3Cl)cc2)o1	-15%	0%	7%	?	-9%	-71*
O=C(COC(=O)/C=C/c1cccc(C(F)(F)F)c1)NCc1ccco1	-26%	-90%	4%	0%	1%	-5
COc1ccc(C(=O)C2CCCN(C(=O)c3cccnc3SC)C2)c(C)c1 (stereo not drawn)	?	-2%	?	?	1%	-70*
O=C(CCNC(=O)c1ccc(Br)cc1)Nc1nc2ccccc2[nH]1	-15%	-5%	-9%	6%	?	-14
Cc1ccc(OCCSCc2nnc(NC(=O)Nc3cccc(Cl)c3)s2)cc1	4.6µM*	-2%	4.6µM*	?	?	-4
CCCCn1c(N)c(N(CC(C)C)C(=O)CSc2nnc(C)n2-c2ccccc2)c(=O)[nH]c1=O	25%	6%	-15%	nt	-2%	3
CCc1ccc(N/C(N)=N/c2nc(CSc3ccccn3)cc(=O)[nH]2)cc1	16µM*	?	15µM*	-1%	?	-7
CCCCn1c(N)c(N(CC)C(=O)c2cc3c(s2)CCCCC3)c(=O)[nH]c1=O	-7%	1%	-16%	-1%	2%	-3
COc1ccc(CNc2ccnc(-c3ccccc3CN(C)C)n2)c(OC)c1	15µM*	nt	?	nt	nt	nt
CC(=O)/C(N=Nc1cc2c(c([N+](=O)[O-])c1C)C(C)(C)CC2(C)C)=C(\C)O	18µM*	-4%	?	0%	0%	-5
COc1ccccc1NC(=O)COC(=O)c1cc(C)nc2ccccc12	?	-5%	-22%	?	-4%	27
CCOc1cc(-c2cc(-c3ccc(N)cc3)nc(N)c2C#N)ccc1O	18µM*	?	15µM*	?	12µM*	-62*
Cc1ccc(OCC(=O)Nc2nonc2-c2ccc(Br)cc2)cc1	-18%	nt	-6%	nt	nt	nt
Fc1ccc2nc(Nc3nc4c(F)cc(F)cc4s3)sc2c1	15µM*	1%	16µM*	?	15µM*	-61*
O=C1C(NS(=O)(=O)c2ccccc2)=C(N2CCN(c3ccc(F)cc3)CC2)C(=O)c2ccccc21	?	-1%	?	?	7%	-11
COCCCN=C(c1ccco1)n1c(=S)nc(-c2ccco2)n(CCCOC)c1=S	?	0%	26µM*	2%	?	7
C=CCNC(=S)N1CCC(C(=O)c2ccc(C)cc2)CC1	?	13%	26µM*	1%	-2%	32
CCCCCc1nnc(NC(=O)c2cccc(S(=O)(=O)N3CCOCC3)c2)s1	-40%	0%	-17%	0%	18%	48
COCCn1c(N)c(N(Cc2ccccc2)C(=O)COc2ccccc2F)c(=O)[nH]c1=O	-1%	-9%	9%	1%	0%	-14
N#Cc1ccccc1NC(=O)C(=O)NCC1CCCN1S(=O)(=O)c1cccs1 (stereo not drawn)	-29%	-6%	-8%	6%	13%	-18
COc1ccc(CSc2ccc(S(=O)(=O)N3CCCCC3)cn2)cc1F	-1%	-8%	-12%	6%	10%	16
C[C@H]1CS(=O)(=O)CCN1/N=C\c1ccc([N+](=O)[O-])o1	nt	-1%[20.6 µM]	nt	nt	-3%[20.6 µM]	nt
OC[C@@H]1CN(Cc2ccco2)C[C@H](n2cnc3c(NC4CC4)ncnc32)O1	-26%	nt	5%	nt	nt	7
Cc1ccc(S(=O)(=O)C[C@@H]2OC[C@H](C(C)C)N2S(=O)(=O)c2ccc(C)cc2)cc1	16µM*	nt	18µM*	nt	nt	-2
